Data as given in PubChem BioAssay (NCI).
This is part of a sample that, as a whole, favours compounds with a hit. Of some 83,000 tested, about 20% had one in any assay.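 Treatment: one concentration, 48 hours, 96-well format. Scoring: percent growth, with anything below 10 considered active.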 Active and inactive are the calls of the source.

How the values were obtained:
Assay in all cases: NCI-60 one-dose screen, 48 h (100 = growth as untreated, 0 = no growth, -100 = all killed)
Settings in all cases: 10 µM unless noted
SK-MEL-2 melanoma = system: SK-MEL-2 melanoma
EKVX NSCLC = system: EKVX NSCLC
SN12C renal = system: SN12C renal
UO-31 renal = system: UO-31 renal
TK-10 renal = system: TK-10 renal
ACHN renal = system: ACHN renal
CAKI-1 renal = system: CAKI-1 renal
CCRF-CEM leukemia = system: CCRF-CEM leukemia
MOLT-4 leukemia = system: MOLT-4 leukemia
SR leukemia = system: SR leukemia
RPMI-8226 leukemia = system: RPMI-8226 leukemia
OVCAR-8 ovarian = system: OVCAR-8 ovarian
OVCAR-5 ovarian = system: OVCAR-5 ovarian
OVCAR-4 ovarian = system: OVCAR-4 ovarian
SK-OV-3 ovarian = system: SK-OV-3 ovarian
IGROV1 ovarian = system: IGROV1 ovarian
OVCAR-3 ovarian = system: OVCAR-3 ovarian
HS 578T breast = system: HS 578T breast
NCI/ADR-RES ovarian = system: NCI/ADR-RES ovarian

Measured: growth

CC1(C)CC(=O)C2=C(C1)N(c1ccc(F)cc1F)C(N)=C(C#N)C2c1cc(Br)ccc1F (stereo unspecified)
inactive: SK-MEL-2 melanoma 94% | EKVX NSCLC 94.8% | SN12C renal 96.6% | UO-31 renal 81.3% | TK-10 renal 104% | ACHN renal 94.9% | CAKI-1 renal 92.4% | CCRF-CEM leukemia 91.8% | MOLT-4 leukemia 88.9% | SR leukemia 31% | RPMI-8226 leukemia 80.6% | OVCAR-8 ovarian 86.7% | OVCAR-5 ovarian 107% | OVCAR-4 ovarian 83.1% | SK-OV-3 ovarian 131% | IGROV1 ovarian 94.3% | OVCAR-3 ovarian 99.7% | HS 578T breast 105% | NCI/ADR-RES ovarian 85.7%

COc1ccc(OC)c(-c2cc(-c3ccc(Cl)cc3)c3c(N)c(C(=O)c4ccc(Cl)cc4)sc3n2)c1
inactive: SK-MEL-2 melanoma 94.2% | EKVX NSCLC 93.8% | SN12C renal 101% | UO-31 renal 75.4% | TK-10 renal 102% | ACHN renal 97.4% | CAKI-1 renal 88.5% | CCRF-CEM leukemia 88.7% | MOLT-4 leukemia 103% | SR leukemia 101% | RPMI-8226 leukemia 94.2% | OVCAR-8 ovarian 104% | OVCAR-5 ovarian 96.4% | OVCAR-4 ovarian 93.1% | SK-OV-3 ovarian 89.8% | IGROV1 ovarian 92.1% | OVCAR-3 ovarian 103% | HS 578T breast 115% | NCI/ADR-RES ovarian 103%

COc1ccc(NC(N)=NCCCOc2ccc(F)cc2)cc1
inactive: SK-MEL-2 melanoma 93.7% | EKVX NSCLC 69% | SN12C renal 80.5% | UO-31 renal 86.7% | TK-10 renal 87.3% | ACHN renal 89.3% | CAKI-1 renal 94% | CCRF-CEM leukemia 82.9% | MOLT-4 leukemia 61% | SR leukemia 93.6% | RPMI-8226 leukemia 86% | OVCAR-8 ovarian 94.1% | OVCAR-5 ovarian 92.1% | OVCAR-4 ovarian 70.1% | SK-OV-3 ovarian 79.1% | IGROV1 ovarian 67.7% | OVCAR-3 ovarian 99.9% | HS 578T breast 113% | NCI/ADR-RES ovarian 99%

CC1=C(C(=O)/C=C/c2ccc(N(C)C)cc2)C(c2ccccc2)NC(=S)N1 (stereo unspecified)
inactive: SK-MEL-2 melanoma 102% | EKVX NSCLC 97.7% | SN12C renal 96.9% | UO-31 renal 75.4% | TK-10 renal 107% | ACHN renal 100% | CAKI-1 renal 89.8% | CCRF-CEM leukemia 108% | MOLT-4 leukemia 101% | SR leukemia 96.8% | RPMI-8226 leukemia 101% | OVCAR-8 ovarian 102% | OVCAR-5 ovarian 102% | OVCAR-4 ovarian 107% | SK-OV-3 ovarian 111% | IGROV1 ovarian 98.9% | OVCAR-3 ovarian 109% | HS 578T breast 98.2% | NCI/ADR-RES ovarian 100%
